As usually defined, the AC50 is the concentration at which the activity in the assay is half-maximal.

Active and inactive are the calls of the source. How the source made its calls: active means hit-call score of the fitted dose curve at least 0.9, where 1 is the maximum; inactive means score below 0.9.

Holding throughout (conditions): mRNA level, 48 h; actives raise or lower the signal
Read-out in assay [1]: Insulin Like Growth Factor 1 (IGF1), IGF1 (gene 3479)
Nature of the assay: LTEA_HepaRG_IGF1: Life Technologies and Expression Analysis (LTEA) Assay for Insulin Like Growth Factor 1 (IGF1) using HepaRG (AID 2283506). The method, boiled down:
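Endpoint: IGF1 mRNA change by qRT-PCR, housekeeping-normalized, fitted bidirectionally relative to 0.5% DMSO vehicle. Human HepaRG cells were treated 48 h in serum-free induction medium, eight half-log concentrations topping at 100 uM.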

Read-out in assay [2]: Intercellular Adhesion Molecule 1 (ICAM1), ICAM1 (gene 3383)
Nature of the assay: LTEA_HepaRG_ICAM1: Life Technologies and Expression Analysis (LTEA) Assay for Intercellular Adhesion Molecule 1 (ICAM1) using HepaRG (AID 2283507). The method, boiled down:
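Readout is qRT-PCR mRNA level, normalized to three housekeeping genes and fitted bidirectionally against 0.5% DMSO vehicle. Human HepaRG cultures received compound for 48 h, top concentration 100 uM with half-log dilutions.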

Read-out in assay [3]: Insulin-like growth factor-binding protein 1 (IGFBP1), IGFBP1 (gene 3484)
Nature of the assay: LTEA_HepaRG_IGFBP1: Life Technologies and Expression Analysis (LTEA) Assay for Insulin-like growth factor-binding protein 1 (IGFBP1) using HepaRG (AID 2283508). The gist of the method:
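Thawed HepaRG cells are plated for 48 h, switched to serum-free induction medium, then dosed in duplicate for another 48 h (100 uM top, half-log steps). Lysates in RLT go to qRT-PCR, and gain or loss of signal is fitted relative to vehicle.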

Read-out in assay [4]: Interleukin 6 (IL6), IL6 (gene 3569)
Nature of the assay: LTEA_HepaRG_IL6: Life Technologies and Expression Analysis (LTEA) Assay for Interleukin 6 (IL6) using HepaRG (AID 2283509). The method, boiled down:
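Changes in IL6 mRNA, up or down relative to 0.5% DMSO controls, were derived from concentration-response curves in human HepaRG cells treated for 48 h at up to 100 uM, with ACTB, GAPDH and POLR2A as normalizers.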

Read-out in assay [5]: Interleukin 6 Receptor (IL6R), IL6R (gene 3570)
Nature of the assay: LTEA_HepaRG_IL6R: Life Technologies and Expression Analysis (LTEA) Assay for Interleukin 6 Receptor (IL6R) using HepaRG (AID 2283510). The method, boiled down: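 In this HepaRG screen, test chemicals act on cells for 48 h at up to 100 uM (eight half-log points, duplicate wells). IL6R expression is quantified by qRT-PCR after normalization to ACTB, GAPDH and POLR2A, with DMSO as baseline.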

Read-out in assay [6]: Potassium channel subfamily K member 1 (KCNK1), KCNK1 (gene 3775)
Nature of the assay: LTEA_HepaRG_KCNK1: Life Technologies and Expression Analysis (LTEA) Assay for Potassium channel subfamily K member 1 (KCNK1) using HepaRG (AID 2283511). The method, boiled down:
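Human HepaRG cultures receive test chemicals for 48 h in 0.5% DMSO, top concentration 100 uM with half-log dilutions. Induction or suppression of KCNK1 mRNA relative to DMSO is derived by bidirectional fitting of qRT-PCR data.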

Read-out in assay [7]: JUN Transcription Factor, JUN (gene 3725)
Nature of the assay: LTEA_HepaRG_JUN: Life Technologies and Expression Analysis (LTEA) Assay for JUN Transcription Factor using HepaRG (AID 2283513). The gist of the method:
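Gene-expression endpoint: JUN mRNA (qRT-PCR, normalized to three reference genes) in HepaRG cultures treated 48 h with chemicals, duplicate wells, 100 uM maximum with half-log dilutions; bidirectional fitting relative to 0.5% DMSO.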

Read-out in assay [8]: Lipase C (LIPC), LIPC (gene 3990)
Nature of the assay: LTEA_HepaRG_LIPC: Life Technologies and Expression Analysis (LTEA) Assay for Lipase C (LIPC) using HepaRG (AID 2283514). The gist of the method: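 In this multiplexed gene-expression screen, human HepaRG cultures received test chemicals for 48 h across eight concentrations with 100 uM highest, in duplicate. Values reflect LIPC mRNA induction or suppression versus DMSO vehicle, from normalized qRT-PCR.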

Read-out in assay [9]: Lipoprotein lipase (LPL), LPL (gene 4023)
Nature of the assay: LTEA_HepaRG_LPL: Life Technologies and Expression Analysis (LTEA) Assay for Lipoprotein lipase (LPL) using HepaRG (AID 2283515). The gist of the method:
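Concentration-response testing used half-log steps from 100 uM in 0.5% DMSO on human HepaRG cells, 48 h, duplicate wells. Phenobarbital 1 mM served as induction control; LPL mRNA was normalized to ACTB, GAPDH, POLR2A.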

Read-out in assay [10]: MicroRNA 122 (MIR122), gene 406906
Nature of the assay: LTEA_HepaRG_MIR122: Life Technologies and Expression Analysis (LTEA) Assay for MicroRNA 122 (MIR122) using HepaRG (AID 2283516). Further: the transcript read is the microRNA miR-122. The method, boiled down: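 Changes in transcript abundance, up or down relative to 0.5% DMSO vehicle, were scored after 48 h chemical treatment of HepaRG cells (maximum 100 uM). Quantification used TaqMan qRT-PCR normalized to housekeeping genes.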

Read-out in assay [11]: matrix metalloproteinase-10 (MMP10), MMP10 (gene 4319)
Nature of the assay: LTEA_HepaRG_MMP10: Life Technologies and Expression Analysis (LTEA) Assay for matrix metalloproteinase-10 (MMP10) using HepaRG (AID 2283517). The method, boiled down:
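In differentiated HepaRG cultures kept in 0.5% DMSO, test chemicals act for 48 h over an eight-point range with a top dose of 100 uM. Expression is then quantified by TaqMan RT-PCR against ACTB, GAPDH and POLR2A.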

Read-out in assay [12]: MYC, MYC (gene 4609)
Nature of the assay: LTEA_HepaRG_MYC: Life Technologies and Expression Analysis (LTEA) Assay for MYC using HepaRG (AID 2283518). The method, boiled down: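 HepaRG, ~100,000 cells/well, collagen I; 48 h plating; serum-free induction medium; 48 h dosing, duplicate, 100 uM top, half-log, 0.5% DMSO; total RNA → qRT-PCR MYC; gain/loss fit vs DMSO.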

Read-out in assay [13]: matrix metalloproteinase-3 (MMP3), MMP3 (gene 4314)
Nature of the assay: LTEA_HepaRG_MMP3: Life Technologies and Expression Analysis (LTEA) Assay for matrix metalloproteinase-3 (MMP3) using HepaRG (AID 2283519). The gist of the method: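 Human liver HepaRG cultures received chemicals (top concentration 100 uM, 0.5% DMSO) for 48 h in duplicate. MMP3 mRNA induction or loss was then assessed via TaqMan qRT-PCR with housekeeping-gene normalisation.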

Read-out in assay [14]: Paternally Expressed 10 (PEG10), PEG10 (gene 23089)
Nature of the assay: LTEA_HepaRG_PEG10: Life Technologies and Expression Analysis (LTEA) Assay for Paternally Expressed 10 (PEG10) using HepaRG (AID 2283520).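 On AC50: PEG10 transcript by qRT-PCR normalised to ACTB GAPDH and POLR2A.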 The gist of the method: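 After 48 h exposure of differentiated HepaRG cells (0.5% DMSO vehicle, eight concentrations up to 100 uM, duplicates), PEG10 mRNA was measured by TaqMan qRT-PCR. Values were normalised to endogenous control genes and analysed bidirectionally against vehicle.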

Read-out in assay [15]: Protein phosphatase 2A (PPP2R4), PTPA (gene 5524)
Nature of the assay: LTEA_HepaRG_PPP2R4: Life Technologies and Expression Analysis (LTEA) Assay for Protein phosphatase 2A (PPP2R4) using HepaRG (AID 2283522). The method, boiled down:
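Using HepaRG cultures maintained in 0.5% DMSO, chemicals are tested 48 h at up to 100 uM in duplicate. Induction or suppression of PPP2R4 mRNA, measured by qRT-PCR, is fitted bidirectionally against the vehicle baseline.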

Read-out in assay [16]: Phosphatase and tensin (PTEN), PTEN (gene 5728)
Nature of the assay: LTEA_HepaRG_PTEN: Life Technologies and Expression Analysis (LTEA) Assay for Phosphatase and tensin (PTEN) using HepaRG (AID 2283523). The gist of the method:
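Expression of PTEN is quantified in the human liver line HepaRG following two days of dosing (top concentration 100 uM, half-log dilutions, 0.5% DMSO). Values derive from bidirectional curve fitting relative to DMSO controls.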

Read-out in assay [17]: solute carrier (SLC22A1), SLC22A1 (gene 6580)
Nature of the assay: LTEA_HepaRG_SLC22A1: Life Technologies and Expression Analysis (LTEA) Assay for solute carrier (SLC22A1) using HepaRG (AID 2283524).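 On AC50: differentiated human HepaRG liver cells in serum-free induction medium; TaqMan qRT-PCR normalized to ACTB GAPDH and POLR2A housekeeping genes.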 The gist of the method:
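Transcript induction or suppression of SLC22A1 in human HepaRG cultures is scored after 48 h chemical treatment, with DMSO (0.5%) as baseline for bidirectional fitting. Concentrations span eight half-log points topping at 100 uM.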

Read-out in assay [18]: Pyruvate Dehydrogenase Kinase 4 (PDK4), PDK4 (gene 5166)
Nature of the assay: LTEA_HepaRG_PDK4: Life Technologies and Expression Analysis (LTEA) Assay for Pyruvate Dehydrogenase Kinase 4 (PDK4) using HepaRG (AID 2283525). The gist of the method:
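Eight-point, half-log concentration series (max 100 uM, 0.5% DMSO) applied to differentiated HepaRG cells for 48 h in duplicate. Endpoint: PDK4 mRNA induction or repression by qRT-PCR against DMSO baseline.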

Read-out in assay [19]: Keratin 19 (KRT19), KRT19 (gene 3880)
Nature of the assay: LTEA_HepaRG_KRT19: Life Technologies and Expression Analysis (LTEA) Assay for Keratin 19 (KRT19) using HepaRG (AID 2283512). The gist of the method:
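KRT19 transcript levels, measured by Fluidigm qRT-PCR against three housekeeping genes, are fitted for gain or loss of signal relative to DMSO. Human HepaRG cells receive test chemicals (top 100 uM, half-log steps, 0.5% DMSO) for 48 hours.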

Read-out in assay [20]: Nuclear factor NF-kappa-B p105 subunit (Homo sapiens) (UniProt P19838)
Nature of the assay: LTEA_HepaRG_NFKB1: Life Technologies and Expression Analysis (LTEA) Assay for Nuclear Factor Kappa B Subunit 1 (NFKB1) using HepaRG (AID 2283521).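 Further: differentiated human HepaRG liver cells in serum-free induction medium; TaqMan qRT-PCR transcript normalised to ACTB GAPDH and POLR2A housekeeping genes.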 The method, boiled down: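 HepaRG, 48 h exposure; 8-pt half-log series from 100 uM in 0.5% DMSO; duplicates. Readout: NFKB1 mRNA by qRT-PCR (Fluidigm arrays), housekeeping-normalized. Gain/loss fit vs DMSO baseline.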

Sequence of Nuclear factor NF-kappa-B p105 subunit (Homo sapiens) (P19838 whole entry, looked up): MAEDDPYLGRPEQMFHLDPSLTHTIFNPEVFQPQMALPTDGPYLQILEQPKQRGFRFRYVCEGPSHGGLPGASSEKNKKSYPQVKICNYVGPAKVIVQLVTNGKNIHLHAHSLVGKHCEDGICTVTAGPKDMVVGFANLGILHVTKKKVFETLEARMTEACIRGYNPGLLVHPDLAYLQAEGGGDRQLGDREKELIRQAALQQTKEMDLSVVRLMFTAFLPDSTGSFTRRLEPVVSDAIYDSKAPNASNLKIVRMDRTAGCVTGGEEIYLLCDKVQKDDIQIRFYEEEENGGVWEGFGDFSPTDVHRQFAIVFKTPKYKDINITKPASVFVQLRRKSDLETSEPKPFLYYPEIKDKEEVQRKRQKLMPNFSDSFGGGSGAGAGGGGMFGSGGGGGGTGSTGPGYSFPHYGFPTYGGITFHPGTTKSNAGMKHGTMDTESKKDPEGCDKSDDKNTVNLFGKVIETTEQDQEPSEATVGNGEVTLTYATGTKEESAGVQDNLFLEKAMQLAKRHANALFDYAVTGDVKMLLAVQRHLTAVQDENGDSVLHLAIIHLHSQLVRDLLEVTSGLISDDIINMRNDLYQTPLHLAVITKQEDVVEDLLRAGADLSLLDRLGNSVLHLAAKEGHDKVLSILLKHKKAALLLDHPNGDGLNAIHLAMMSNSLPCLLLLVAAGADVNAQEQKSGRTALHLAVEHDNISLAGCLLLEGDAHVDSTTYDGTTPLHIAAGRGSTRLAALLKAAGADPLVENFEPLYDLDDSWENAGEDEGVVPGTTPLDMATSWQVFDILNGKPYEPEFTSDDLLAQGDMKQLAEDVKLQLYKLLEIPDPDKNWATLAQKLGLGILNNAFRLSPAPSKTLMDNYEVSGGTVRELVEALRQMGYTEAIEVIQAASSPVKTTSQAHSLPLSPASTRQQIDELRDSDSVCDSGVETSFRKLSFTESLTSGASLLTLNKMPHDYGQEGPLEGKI

As to `O=P(OC(CCl)CCl)(OC(CCl)CCl)OC(CCl)CCl`, the AC50 in assay [1] was 50 µM (active); in [2], 84.1 µM (active); in [3], 62.7 µM (active); in assay [4], 79.6 µM (active); in assay [8], 65.3 µM (active); in assay [9] it was 91.3 µM (active). Besides, the AC50 is 59.6 µM (active) in [10]; 82.9 µM (active) in [12]; 23.3 µM (active) in assay [13]; 12.7 µM (active) in [14]; 85.3 µM (active) in assay [15]; 75.2 µM (active) in [17]. Moreover, the compound was classed as inactive in assay [5], in assay [6], in assay [7], in assay [11], in [16] and in assay [18].
As to `Cc1ccc(N)cc1O`, the outcome in assay [1], in assay [2], in assay [3], in assay [5], in [6] and in assay [19] was inactive. Also, the outcome in assay [7], in assay [8], in [10], in [11], in assay [12] and in assay [13] was inactive. In addition, the result in [14], in [15], in assay [16], in [17] and in [18] was inactive. For the same compound, in [9], the AC50 is 31.8 µM (active).
Regarding `CCNc1ccccc1`, the outcome in assay [1], in assay [2], in assay [3], in assay [4], in assay [5] and in [6] was inactive. Moreover, the result in assay [8], in assay [9], in assay [10], in assay [11], in [12] and in [13] was inactive. Besides, the call in [14], in assay [20], in [15], in [16], in assay [17] and in assay [18] was inactive.

These data come from PubChem BioAssay (EPA / NIEHS).
